# Data from PubChem BioAssay.
# The source made the active and inactive calls.
# How the values were obtained:
# Albumin (Bos taurus) = Albumin (Bos taurus) (UniProt P02769); test: compounds binding labelled BSA control protein – biochemical, small-molecule microarray, Alexa647 label, 635/667 nm fluorescence, artefact control for SMM control protein annotation, profiling panel (AID 1118); settings: BSA-A647 binding, fluorescence 635 nm, higher = more signal;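 also: score merges 667 nm emission intensity and signal-to-noise per printed compound spot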
# [1] = probe aXIP binding to arrayed compounds – biochemical, NeuroSMM set, 635/667 nm fluorescence, primary screen (AID 1119); settings: small-molecule microarray, higher = more signal, called active from +8 up or from −8 down;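 also: probe is the protein aXip251-270 applied at 1 µg/mL to compound-printed slides; binding of probe to printed compounds measured as 667 nm fluorescence plus signal to noise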
# [2] = probe aNOTCH3 binding on compound microarray – biochemical, small-molecule microarray, 635/667 nm fluorescence, primary screen (AID 1120); settings: higher = more signal;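 also: probe is a biotin-tagged antibody raised against NOTCH3 rather than NOTCH3 protein; score merges spot fluorescence near 667 nm with spot signal to noise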
# [3] = probe aNOTCH2 binding on compound microarray – biochemical, small-molecule microarray, 635/667 nm fluorescence, primary screen (AID 1121); settings: higher = more signal;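 also: score merges feature fluorescence read at 667 nm with its signal to noise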
# [4] = target: Carbonic anhydrase 2 (Homo sapiens) (UniProt P00918); test: compounds binding carbonic anhydrase 2 – biochemical, small-molecule microarray, Alexa647-labelled CAII, profiling panel (AID 1122); settings: CAII-A647 binding fluorescence, higher = more signal
# [5] = COS7 lysate on small-molecule microarray, probe aHis, 635 nm (AID 1123); settings: COS7 cell lysate, fluorescence, higher = more signal;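 also: z-score combines 667nm fluorescence intensity with signal-to-noise per printed compound spot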
# [6] = probe aLAP1 signal on lysate-treated microarray – cell lysate, small-molecule microarray, COS7 lysate, primary screen (AID 1124); settings: probe aLAP1, fluorescence, higher = more signal;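 also: lysate comes from COS7 cells expressing LAP1 and is applied at 0.3 µg/mL; score merges spot fluorescence near 667 nm with signal-to-noise over triplicate slides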
# Sam68 (KHDRBS1) = test: compounds binding KHDRBS1 protein – biochemical, small-molecule microarray, 635 nm fluorescence, primary screen (AID 1125); settings: higher = more signal;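 also: score merges 667 nm channel intensity with signal to noise over triplicate slides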
# [7] = system: Chordin-like protein 2 (CHRDL2); test: compounds binding chordin-like 2 – biochemical, small-molecule microarray, 635 nm fluorescence, primary screen (AID 1126); settings: fluorescence 635 nm, higher = more signal;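 also: printed compound slides probed with Chrdl2 protein at 4 µg/mL for 1 h at 4 C; score merges 667 nm emission intensity with signal to noise over three replicate slides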
# [8] = target: Concanavalin-A (Canavalia ensiformis) (UniProt P02866); test: compounds binding concanavalin A lectin – biochemical, small-molecule microarray, Alexa647 label, 635 nm, artefact control for SMM control protein annotation, primary screen (AID 1127); settings: ConA-A647 binding fluorescence, higher = more signal;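 also: z combines 667 nm emission intensity with signal-to-noise across three replicate slides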
# [9] = compounds binding Alexa647 anti-His antibody – biochemical, small-molecule microarray, 635 nm fluorescence, artefact control for SMM control protein annotation, primary screen (AID 1128); settings: higher = more signal;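 also: score merges feature fluorescence with signal-to-noise for each printed compound spot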
# [10] = system: Human papillomavirus type 1a E7 protein (residues 1-88); test: HPV1a E7 small-molecule binders, primary screen, biochemical, small-molecule microarray, residues 1-88, 635 nm (AID 1129); settings: small-molecule microarray binding, fluorescence 635 nm; higher = more signal
# [11] = target: Focal adhesion kinase 1 (Homo sapiens) (UniProt Q05397); test: PTK2 protein binding on printed compound slides – biochemical, small-molecule microarray, 635/667 nm fluorescence, BSA, DTT, primary screen (AID 1130); settings: 635 nm fluorescence, higher = more signal;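 also: composite of spot emission at 667 nm and signal to noise over triplicate slides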
# [12] = system: Fibrinogen (Alexa647-labelled); test: Alexa647-fibrinogen binding to printed small molecules – biochemical, small-molecule microarray, 635/667 nm fluorescence, artefact control for SMM control-protein annotation, profiling panel (AID 1131); settings: fibrinogen-A647 binding fluorescence, higher = more signal;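 also: z-score merges 667 nm fluorescence with per-spot signal-to-noise over triplicate slides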
# [13] = target: Follistatin (Homo sapiens) (UniProt P19883); test: FST protein binding to printed compounds – biochemical, small-molecule microarray, 635/667 nm fluorescence, primary screen (AID 1132); settings: 635 nm fluorescence, higher = more signal
# [14] = target: Fibroblast growth factor 2 (Homo sapiens) (UniProt P09038); test: basic fibroblast growth factor binding to printed compounds – biochemical, small-molecule microarray, 635/667 nm fluorescence, primary screen (AID 1133); settings: FGF2, fluorescence 635/667, higher = more signal
# [15] = JC-1 mitochondrial potential readout, lung cancer cells – cell-based, A549, JC-1 fluorescence, basal, 24 h, 100 nL, profiling panel (AID 1138); settings: higher = more signal;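 also: A549 lung adenocarcinoma cells under basal conditions with no added stimulus; test concentration not given here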
# Lefty1 = Lefty1 protein binding to printed compounds – biochemical, small-molecule microarray, 635/667 nm fluorescence, primary screen (AID 1139); settings: fluorescence 635/667, higher = more signal
# [16] = system: wheat germ agglutinin (Triticum aestivum), Alexa647-labelled; test: Alexa647-WGA lectin binding to printed small molecules – biochemical, small-molecule microarray, 635/667 nm fluorescence, artefact control for SMM control-protein annotation, profiling panel (AID 1140); settings: WGA-A647 binding, 635 nm fluorescence, higher = more signal;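 also: score merges 667 nm feature emission with signal to noise over triplicate slides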
# [17] = target: Luciferin 4-monooxygenase (Photinus pyralis) (UniProt P08659); test: inhibition of purified Photinus pyralis luciferase – biochemical, luminescence, purified enzyme, 2006 set, primary screen (AID 1141); settings: purified firefly luciferase, SteadyGlo luminescence, 30 min; higher = more signal, called active from +8 up or from −8 down;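 also: cell-free assay with purified firefly luciferase at 100 ng per well in PBS; test concentration not given here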
# Sequence of Luciferin 4-monooxygenase (Photinus pyralis) (P08659 whole entry, looked up): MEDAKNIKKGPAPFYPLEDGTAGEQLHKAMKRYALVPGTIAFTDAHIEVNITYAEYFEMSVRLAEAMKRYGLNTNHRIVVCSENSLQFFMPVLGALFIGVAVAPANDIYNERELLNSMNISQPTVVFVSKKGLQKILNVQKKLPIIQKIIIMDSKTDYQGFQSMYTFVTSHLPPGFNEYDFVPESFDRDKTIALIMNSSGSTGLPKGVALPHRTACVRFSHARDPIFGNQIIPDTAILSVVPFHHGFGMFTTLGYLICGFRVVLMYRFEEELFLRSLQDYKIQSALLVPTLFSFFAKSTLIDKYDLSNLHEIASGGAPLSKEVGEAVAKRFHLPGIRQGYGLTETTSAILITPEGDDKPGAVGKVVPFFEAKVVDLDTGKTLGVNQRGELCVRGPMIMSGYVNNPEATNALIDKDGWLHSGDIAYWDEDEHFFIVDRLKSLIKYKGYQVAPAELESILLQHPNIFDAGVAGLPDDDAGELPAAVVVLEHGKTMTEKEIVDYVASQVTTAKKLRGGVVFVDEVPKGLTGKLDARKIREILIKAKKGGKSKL
# Sequence of Follistatin (Homo sapiens) (P19883 whole entry, looked up): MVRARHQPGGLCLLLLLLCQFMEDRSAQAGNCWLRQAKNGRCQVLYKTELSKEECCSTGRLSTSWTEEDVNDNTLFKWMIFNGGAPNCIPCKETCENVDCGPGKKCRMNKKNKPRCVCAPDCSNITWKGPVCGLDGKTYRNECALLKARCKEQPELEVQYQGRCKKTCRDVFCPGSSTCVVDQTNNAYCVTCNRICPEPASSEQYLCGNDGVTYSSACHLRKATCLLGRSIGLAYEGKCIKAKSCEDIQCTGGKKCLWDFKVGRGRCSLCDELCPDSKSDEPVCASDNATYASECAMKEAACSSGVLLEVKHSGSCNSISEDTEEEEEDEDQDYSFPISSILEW
# Sequence of Fibroblast growth factor 2 (Homo sapiens) (P09038 whole entry, looked up): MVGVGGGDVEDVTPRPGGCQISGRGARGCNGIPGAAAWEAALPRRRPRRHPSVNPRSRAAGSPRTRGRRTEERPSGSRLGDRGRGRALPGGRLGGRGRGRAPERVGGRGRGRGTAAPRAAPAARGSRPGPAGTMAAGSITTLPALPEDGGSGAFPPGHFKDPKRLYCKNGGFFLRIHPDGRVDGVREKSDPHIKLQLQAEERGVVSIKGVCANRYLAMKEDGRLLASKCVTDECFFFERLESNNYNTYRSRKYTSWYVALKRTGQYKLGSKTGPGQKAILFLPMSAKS
# Sequence of Albumin (Bos taurus) (P02769 whole entry, looked up): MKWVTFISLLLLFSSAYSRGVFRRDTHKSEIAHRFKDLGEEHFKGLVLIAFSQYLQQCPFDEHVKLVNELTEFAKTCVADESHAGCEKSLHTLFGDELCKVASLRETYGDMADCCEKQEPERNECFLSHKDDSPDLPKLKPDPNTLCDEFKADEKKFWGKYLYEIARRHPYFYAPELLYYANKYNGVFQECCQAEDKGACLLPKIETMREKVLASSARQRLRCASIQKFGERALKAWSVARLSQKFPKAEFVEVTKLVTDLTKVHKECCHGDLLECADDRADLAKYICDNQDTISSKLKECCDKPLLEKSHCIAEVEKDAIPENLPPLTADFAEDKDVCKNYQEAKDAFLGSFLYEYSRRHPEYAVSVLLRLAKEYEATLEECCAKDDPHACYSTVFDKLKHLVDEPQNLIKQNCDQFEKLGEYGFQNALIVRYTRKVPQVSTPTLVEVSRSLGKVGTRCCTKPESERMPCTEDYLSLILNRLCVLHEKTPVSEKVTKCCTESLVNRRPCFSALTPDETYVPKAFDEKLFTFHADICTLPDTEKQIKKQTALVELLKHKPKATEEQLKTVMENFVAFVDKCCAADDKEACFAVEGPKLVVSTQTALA
# Sequence of Focal adhesion kinase 1 (Homo sapiens) (Q05397 whole entry, looked up): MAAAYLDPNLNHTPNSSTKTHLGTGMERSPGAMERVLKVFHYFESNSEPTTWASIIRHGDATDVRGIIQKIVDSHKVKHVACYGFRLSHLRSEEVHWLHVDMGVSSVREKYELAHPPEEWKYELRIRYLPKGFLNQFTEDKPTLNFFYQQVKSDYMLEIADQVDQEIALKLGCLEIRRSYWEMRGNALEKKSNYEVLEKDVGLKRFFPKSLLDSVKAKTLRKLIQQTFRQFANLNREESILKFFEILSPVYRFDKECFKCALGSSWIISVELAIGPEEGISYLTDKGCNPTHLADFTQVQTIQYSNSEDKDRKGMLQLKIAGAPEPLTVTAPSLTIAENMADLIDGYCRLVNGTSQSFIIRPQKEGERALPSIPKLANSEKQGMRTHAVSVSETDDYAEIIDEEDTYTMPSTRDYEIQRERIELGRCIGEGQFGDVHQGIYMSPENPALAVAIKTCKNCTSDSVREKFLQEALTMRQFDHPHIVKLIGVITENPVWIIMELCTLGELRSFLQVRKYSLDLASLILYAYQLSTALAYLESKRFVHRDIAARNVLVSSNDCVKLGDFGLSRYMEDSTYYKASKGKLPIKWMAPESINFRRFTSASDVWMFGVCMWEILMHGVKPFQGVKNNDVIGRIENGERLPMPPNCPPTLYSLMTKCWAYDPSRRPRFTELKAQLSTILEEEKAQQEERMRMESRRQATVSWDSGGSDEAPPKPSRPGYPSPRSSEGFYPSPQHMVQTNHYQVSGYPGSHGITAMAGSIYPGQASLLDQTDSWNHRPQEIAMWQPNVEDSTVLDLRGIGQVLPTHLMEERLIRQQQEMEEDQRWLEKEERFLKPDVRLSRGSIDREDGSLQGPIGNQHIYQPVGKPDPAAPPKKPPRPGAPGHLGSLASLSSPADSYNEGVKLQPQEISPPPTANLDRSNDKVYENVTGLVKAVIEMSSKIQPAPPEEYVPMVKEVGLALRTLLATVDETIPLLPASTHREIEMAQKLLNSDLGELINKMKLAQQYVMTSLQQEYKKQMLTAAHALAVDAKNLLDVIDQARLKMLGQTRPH
# Sequence of Concanavalin-A (Canavalia ensiformis) (P02866 whole entry, looked up): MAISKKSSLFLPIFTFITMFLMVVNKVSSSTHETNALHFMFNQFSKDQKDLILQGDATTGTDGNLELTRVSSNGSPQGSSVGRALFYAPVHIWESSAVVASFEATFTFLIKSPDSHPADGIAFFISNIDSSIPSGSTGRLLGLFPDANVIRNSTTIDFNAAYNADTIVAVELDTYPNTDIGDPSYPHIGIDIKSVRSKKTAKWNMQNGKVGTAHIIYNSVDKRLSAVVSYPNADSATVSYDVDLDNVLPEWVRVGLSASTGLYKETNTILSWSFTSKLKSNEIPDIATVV
Structure (SMILES),composite z-score (Albumin (Bos taurus)),composite Z-score [1],composite z-score [2],composite z-score [3],composite z-score [4],composite z-score [5],composite z-score [6],composite z-score (Sam68 (KHDRBS1)),composite z-score [7],composite z-score [8],composite z-score [9],composite z-score [10],composite z-score [11],composite z-score [12],composite z-score [13],composite z-score [14],z-score [15],composite z-score (Lefty1),composite z-score [16],z-score [17]
COCCOC(=O)N1C(=O)[C@@]2(c3cc(C#CCCO)ccc31)[C@H](c1ccccc1OCCO)N1[C@H](c3ccccc3)[C@H](c3ccccc3)OC(=O)[C@H]1[C@@H]2C(=O)N1CCc2cc(OC)c(OC)cc2C1,0.329,0.339 (inactive),0.0562,-0.101,0.4,1.85,1.02,1.31,0.469,1.09,1.86,1.22,0.405,0.869,1.14,1.25,-0.0868,0.786,0.546,-1.26 (inactive)
CC(C)C[C@H]1NC(=O)[C@H](Cc2ccccc2)NC(=O)[C@@]23C(=O)N[C@@H](Cc4ccccc4)C2[C@H](C)[C@@]2(C)O[C@H]2C3/C=C/C/C=C\CNC1=O (stereo not given in full),-0.235,0.63 (inactive),-0.0077,-0.153,0.535,1.14,0.495,1.3,0.937,0.738,0.701,0.475,0.899,0.315,0.927,1.01,-0.000177,0.376,0.658,-0.179 (inactive)
C=CCC(OC(C)=O)[C@@H]1[C@@H](N(Cc2ccc(-c3cccc(C(F)(F)F)c3)o2)C(=O)Cc2ccc(F)cc2)c2cc(OCCCO)ccc2N1C(=O)c1ccc2ccccc2n1 (stereo not given in full),0.671,0.272 (inactive),0.228,-0.0664,-0.0261,0.27,-0.0949,0.388,0.353,-2.02,-0.255,-0.732,-0.153,-1.12,0.67,-0.0898,0.898,-0.286,-0.375,-0.1 (inactive)
CCOC(=O)C[C@H]1[C@H](OC(=O)c2cc3ccccc3oc2=O)[C@@H](NC(=O)C2CCCCC2)c2cc(OCCCO)ccc2N1C(=O)Cc1ccc(OC)cc1,0.259,0.127 (inactive),1.41,-0.0111,0.51,0.988,0.319,0.736,0.328,-0.146,0.737,0.122,-0.207,0.231,0.722,0.188,0.0812,0.646,0.507,0.696 (inactive)
COCCOC(=O)N1C(=O)[C@@]2(c3cc(C#CCC(C(=O)OC)C(=O)OC)ccc31)[C@H](C(=O)N1CCCCCCC1)[C@H]1C(=O)O[C@H](c3ccccc3)[C@H](c3ccccc3)N1[C@@H]2c1ccccc1OCCO,0.847,0.269 (inactive),1.91,0.689,0.761,3.14,1.16,1.29,1.44,1.06,2.09,1.18,0.945,0.775,1.45,1.43,-1.49,0.884,1.46,-0.694 (inactive)
NCCCC[C@@H]1NC(=O)[C@H]2C[C@@H](C(=O)NCc3ccc(F)cc3)[C@@H](c3ccc(O)cc3)N2C1=O,-0.135,0.744 (inactive),0.125,-0.0531,0.738,2.18,0.313,1.19,0.521,1.13,2.05,0.969,-0.145,0.165,1.32,1.32,-0.724,0.296,1.2,0.242 (inactive)
